# Screens deposited in PubChem by National Center for Advancing Translational Sciences (NCATS).
# The list is not random: actives were taken first. Their share in the collection is about 0.45%.
# CBFb RUNX1 block – qHTS Assay for Compounds Blocking the Interaction Between CBF-beta and RUNX1 for the Treatment of Acute Myeloid Leukemia. AlphaScreen CBFb-His/RUNX1-biotin binding, biochemical. AID 1477, 2009. 230,000 tested, under 10 active. Potency, µM (titrated, usually from 59.8 µM), for inactives: top-dose activity, negative = inhibition, usual class: inhibitors. Runt-related transcription factor 1 (Homo sapiens) + Core-binding factor subunit beta …; further: % of control where 0% means no effect
#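 Bead-based AlphaScreen assay; binding partners His-tagged CBF-beta and biotinylated RUNX1 at 30 nM each. Compound exposure 15 min after a 20-min protein preincubation; bead step 90 min; all steps at room temperature.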
# RGS12 GoLoco inh – qHTS Assay for Inhibitors of RGS12 GoLoco Motif Activity (Red Fluorophore) | Potency, µM (titrated, usually from 61.6 µM), for inactives: at the highest dose activity, negative = inhibition, actives largely listed as inhibitors | 230,000 compounds, 0.44% hits | Guanine nucleotide-binding protein G(i) subunit alpha-1 (Homo sapiens), P63096 | Gai1:RGS12 GoLoco peptide FP, rhodamine, 10 min; active means well fitted inhibition curve with a large enough effect, not every such curve was filed as active; inactive means no such curve, though single readings can be large or run the other way; further: potency means the concentration at half of the fitted maximal effect; on the % scale 0 is the no-effect control and ±100 the full control effect; nearly all actives have a fitted effect of over 30% in size
# Target sequence (P63096 whole entry, looked up): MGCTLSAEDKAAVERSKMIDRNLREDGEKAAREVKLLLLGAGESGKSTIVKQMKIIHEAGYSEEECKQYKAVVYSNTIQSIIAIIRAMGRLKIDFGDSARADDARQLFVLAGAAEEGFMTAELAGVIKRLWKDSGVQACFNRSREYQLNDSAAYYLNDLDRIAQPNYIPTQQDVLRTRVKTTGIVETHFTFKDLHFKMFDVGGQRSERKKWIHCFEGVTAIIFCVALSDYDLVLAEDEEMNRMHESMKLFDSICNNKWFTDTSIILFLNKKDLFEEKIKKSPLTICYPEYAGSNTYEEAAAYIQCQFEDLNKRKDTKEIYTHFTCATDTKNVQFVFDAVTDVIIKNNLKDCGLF
# TR SRC2 fluor cs – Total Fluorescence Counterscreen for Inhibitors of the Interaction of Thyroid Hormone Receptor and Steroid Receptor Coregulator 2. TRb/SRC2 Texas Red total fluorescence interference. Potency, µM (series often up to 106 µM), without a hit: at the highest dose fluorescence change, negative = quenching. 280,000 compounds, 0.29% hits. AID 1479, 2009; active means well fitted curve in either direction with a large enough effect; inconclusive means small, poorly fitted or top-dose-only effect; further: potency means the concentration at half of the fitted maximal effect; on the % scale 0 is the no-effect control and ±100 the full control effect
#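 Human TRβ ligand-binding domain (0.6 uM) and Texas Red SRC2 peptide (20 nM) in Tris buffer with 1 uM T3 and 5% DMSO were incubated with pinned compound for 5 hr at ambient temperature. Total fluorescence was computed as S + 2P (555/632 nm).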
# ERG Ets-DNA blk – qHTS for Small Molecule Inhibitors of the ERG Ets/DNA interaction | Transcriptional regulator ERG (Homo sapiens), P11308 | fluorescence polarization, His-ERG Ets domain / labelled DNA | 370,000 compounds, 0.028% hits | Potency, µM (top dose mostly 76.9 µM), for inactives: top-dose FP activity, negative = inhibition, most hits filed as inhibitors; active means well fitted inhibition curve with a large enough effect in the polarisation, with a control signal flat; inconclusive means small, poorly fitted or top-dose-only effect, or effect the other way, or a change in a side signal; inactive means no such curve, though single readings can be large or run the other way; the % refers to the polarisation;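 further: polarization taken with two DNA probes labelled with fluorescein and Texas red; potency means the concentration at half of the fitted maximal effect; % of control where 0% means no effect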
#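 His-tagged ERG Ets domain (1 uM in the protein solution; 300mM KCl, 50mM Tris-HCl, 1mM EDTA, 1mM DTT, pH 7.5) received compound, then a probe mix of 5 nM fluorescein-DNA and 100nM Texas-615-DNA. Fluorescence polarization was read for both dyes.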
# TRb-SRC2 inh – qHTS for Inhibitors of the Interaction of Thyroid Hormone Receptor and Steroid Receptor Coregulator 2. Thyroid hormone receptor beta (Homo sapiens), P10828. TRbeta-SRC2 peptide binding, fluorescence polarization; receptor liganded with 1 µM T3. Potency, µM (series often up to 106 µM), for the others: at the highest dose activity change, negative = inhibition, actives largely listed as inhibitors. 280,000 compounds, 0.065% hits. AID 1469, 2008;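 further: potency means the concentration at half of the fitted maximal effect; plate controls were bound peptide for no effect and peptide without receptor for full effect; nearly all actives have a fitted effect of over 50% in size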
# Target sequence (P10828 whole entry, looked up): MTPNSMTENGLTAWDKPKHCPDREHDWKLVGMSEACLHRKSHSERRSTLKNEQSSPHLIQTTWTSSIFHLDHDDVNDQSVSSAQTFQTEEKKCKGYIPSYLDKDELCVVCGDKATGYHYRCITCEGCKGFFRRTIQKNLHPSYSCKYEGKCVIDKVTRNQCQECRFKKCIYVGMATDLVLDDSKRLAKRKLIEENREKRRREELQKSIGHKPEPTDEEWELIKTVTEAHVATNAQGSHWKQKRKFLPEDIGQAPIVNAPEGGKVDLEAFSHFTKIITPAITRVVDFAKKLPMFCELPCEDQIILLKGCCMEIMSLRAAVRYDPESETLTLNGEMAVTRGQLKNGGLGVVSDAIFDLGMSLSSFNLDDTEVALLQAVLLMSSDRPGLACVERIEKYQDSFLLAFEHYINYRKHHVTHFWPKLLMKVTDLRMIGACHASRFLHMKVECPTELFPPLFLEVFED
#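 Read-out is fluorescence polarization (555 nm excitation, 632 nm emission) of a Texas Red SRC2 coactivator peptide; loss of signal reflects blocked binding to human TRb ligand-binding domain in the presence of 1 uM T3.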
# Integrin act MD – qHTS for Activators of Integrin-Mediated Alleviation for Muscular Dystrophy | alpha7betagal myoblasts, beta-gal FDG fluorescence, 48 h | Potency, µM (highest dose often 38.3 µM), for inactives: at the highest dose activation, usual class: activators | 350,000 compounds, 0.064% hits;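 further: potency means the concentration at half of the fitted maximal effect; 100% = response of the positive control SU9516; nearly all actives have a fitted effect of over 60% in size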
#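 Alpha7betagal+/- myoblasts (passage 13) were plated 16-24 hr, then exposed to compounds (1:260 dilution of DMSO stock) for 48 hours at 37C. After MPER lysis, β-galactosidase reporter activity was read as FDG fluorescence (ex 480/em 540) after 30 minutes.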
# Active calls of the source: *; i = inactive; ? = inconclusive; · = not tested or not shown; ! = not active in a repeat; [ ] = another dose, or the depositor's remark. Unless noted, the call rests on the fitted dose curve; in most records, active means well fitted curve in the direction sought with a large enough effect; inconclusive means small, poorly fitted or top-dose-only effect, or another doubt; inactive means no such curve, though single readings can be large; an effect the other way counts as inactive or inconclusive.
SMILES,CBFb RUNX1 block,RGS12 GoLoco inh,TR SRC2 fluor cs,ERG Ets-DNA blk,TRb-SRC2 inh,Integrin act MD
O=C(/C=C/c1ccc(I)cc1)c1ccc(B(O)O)cc1,·,·,-2%,·,-2%,·
COc1c(C=O)c(=O)[nH]c2c(OC)cccc12,26%,0%,-1%,·,0%,·
Cc1c(C(=O)N2CCCCC2)c(S(=O)(=O)Nc2cccc(Br)c2)c(C)n1C,·,·,·,6%,·,10µM*
COc1cccc2c1C(=O)c1c(O)c3c(c(O)c1C2=O)C[C@@](O)(C(=O)CO)C[C@@H]3OC1CC(N)C(O)C(C)O1 (some centres not stated),·,-5%,32µM*[fluorescent],?,20µM*,-56%
CO[C@@H](CCOCc1ccccc1)C[C@H]1O[C@H](C(=O)OC(C)C)C=C[C@@H]1C,5%,4%,0%,·,4%,·
CC(=O)N1c2ccccc2C2(O)N=C(C)SC12 (configuration not stated),4%,7.9µM*,1%,-7%,2%,12%
CCCC1=[N+](CC(=O)c2ccccc2)CCn2c(C)ccc21,-7%,13%,6%,-2%,-2%,-33%
COc1cc(CN(C(=S)NCC(=O)N2CCCC2)C2CCCC2)cc(OC)c1OC,-5%,0%,3%,2%,-5%,17%
O=C1C=CC2=C3c4cc(O)c(O)cc4C[C@@]3(O)COC2=C1,·,0.35µM*,14%,·,-18%,·
COC(=O)c1ccc(C2C(C(=O)c3cc4ccccc4o3)=C(O)C(=O)N2CCN2CCOCC2)cc1 (configuration not stated),·,·,·,4%,·,10µM*
CCn1cc(S(=O)(=O)c2ccccc2)c(=O)c2cc(F)c(N3CCCC3)cc21,·,·,10%,-1%,3%,·
C=CCNC(=O)N1CCc2nc(-c3ccccc3)c3c(c2C1)CO[C@@H](C)C3,7%[13.1 µM],3%[14.2 µM],-4%[11.2 µM],·,4%[11.2 µM],·
CS(=O)(=O)CCC(C(=O)Nc1cccc(C(F)(F)F)c1)N1Cc2ccccc2C1=O (configuration not stated),·,·,25µM*[quencher],-7%,-12%,·
CN(C)S(=O)(=O)c1cccc(-n2sc3ccccc3c2=O)c1,-11%,14µM*,-4%,4%,-6%,-41%
O=C(Nc1ccccc1)c1ccc(CSc2ncccn2)cc1,6%,2.2µM*,1%,-1%,1%,3%
O=C1COc2ccc(-c3cc(-c4ccc(Cl)cc4)c4c(n3)-c3ccccc3OC4)cc2N1,·,·,10µM*[quencher],-14%,-7%,·
Cc1ccc(S(=O)(=O)N=C=O)cc1,·,·,-2%[201 µM],·,-1%[201 µM],·
COc1ccc(-c2noc(CSc3nnc(-c4ccncc4)n3-c3ccc(C)cc3)n2)cc1,·,·,-19%,0%,7%,·
CC#CCN1c2ccccc2[C@]23C[C@@H](C(=O)OC)N(S(=O)(=O)CCCC)C2=NC(C(=O)OC)=C(C(=O)OC)[C@H]13,-6%[13.1 µM],-9%[14.2 µM],-2%[11.2 µM],·,4%[11.2 µM],·
CCn1c(C)[n+](Cc2ccccc2)c2ccc(Cl)cc21,4%,-33%,0%,1%,-4%,10%
COC(=O)/C(=N/Nc1ccccc1Cl)Sc1nnc(C(O)c2ccccc2)n1-c1ccccc1 (configuration not stated),-6%,16%,35µM*[quencher],-3%,-13%[53 µM],4%
Cc1ccc(Nc2ncnc3c2nc2n3CCCC2)c(Br)c1,·,·,20µM*[quencher],6%,-4%,·
Cc1ccc(-c2csc(Nc3ccc(C(=O)O)cc3)[n+]2Cc2ccccc2)cc1,3%,19%,0%,-4%,-6%,8.9µM*
COc1cc(=O)n(C)c2ccccc12,12%,14%,-1%,·,8%,2.2µM*
CCCCc1nc2c(c3c1C[C@H](C)OC3)CN(C(=O)Cc1cccc(OC)c1)CC2,4%[13.1 µM],4%[14.2 µM],-5%[11.2 µM],·,3%[11.2 µM],·
SMILES,CBFb RUNX1 block,RGS12 GoLoco inh,TR SRC2 fluor cs,ERG Ets-DNA blk,TRb-SRC2 inh,Integrin act MD
CNC(=O)COc1ccc(Nc2nnc(-c3ccc(C)c(S(=O)(=O)NC(C)(C)C)c3)c3ccccc23)cc1,·,·,0.2µM*[quencher],6%,-8%,·
COC(=O)[C@H](COC(C)(C)C)NC(=O)O[C@H]1C(=O)c2cc(OC)ccc2O[C@@H]1c1ccc(OC)c(Br)c1,9%,6%,0%,·,0%,·
CCCCCCCCCCCCCCC,·,·,-1%[201 µM],·,5%[201 µM],·
O[C@@H]1COC2[C@@H](O)CO[C@@H]21 (some centres not stated),15%,·,?,·,-23%,·
CC(c1ccccc1)C1OCC(C[N+]2(C)CCCCC2)O1 (configuration not stated),1%,10µM*,0%,-12%,-5%,?
OC[C@@H]1O[C@H](OC2[C@@H](O)[C@@H](O)[C@@H](O)O[C@@H]2CO)[C@H](O)[C@@H](O)[C@@H]1OC1O[C@H](CO)[C@@H](O)[C@H](O)[C@@H]1O (some centres not stated),-1%,·,-7%,·,-5%,·
CCN1C=C(Cc2ccccc2C)C2=C(C1)C(c1ccccc1C)C(C#N)=C(N)O2 (configuration not stated),-27%,150%,45µM*[fluorescent],4%,?,-2%
COc1cc(C2N=C(N)Nc3nc4ccccc4n32)ccc1OCCC(C)C (configuration not stated),·,·,-24%,?,-8%,·
CN1/C(=C\C=N\O)C(C)(C)c2ccccc21,0%,17%,0%,-8%,2%,10%
CSCC[C@H](NC(=O)[C@H](CC(C)C)NC(=O)CCNC(=O)[C@@H](NC(=O)[C@H](Cc1ccccc1)NC(=O)[C@H](CO)NC(=O)[C@@H](N)CC(=O)O)C(C)C)C(N)=O,-3%,·,-1%,·,6%,·
Cc1ccc2nc(-c3cccc(NS(C)(=O)=O)c3)cc(-c3ccccc3)c2c1,4%,5%,0.1µM*[quencher],5%,-9%[53 µM],-24%
Cc1ccccc1-c1ccnc2c(-c3ccc(F)cc3)c(C)nn12,·,·,11µM*[quencher],0%,-17%,·
Cc1cc(C)c(NS(=O)(=O)c2ccc(-c3coc(C)n3)cc2)c(C)c1,·,·,0%,-4%,2%,·
